Source: PubChem
TDP1 cell CPT = growth inhibition of DT40 Tdp1-/-;hTDP1 cells with camptothecin (screen for TDP1 inhibitors); chicken DT40 Tdp1-/-;hTDP1 cells + 20 nM CPT, ATP luminescence, 48 h; Potency, µM (highest dose often 46.2 µM), usual class: inhibitors; AID 686979; hit rate 12% among 420,000; also: nearly all actives have a fitted effect of over 55% in size
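Cell growth measured by CellTiter-Glo luminescence after a minimum 48 h, 37 C compound exposure with 20 nM CPT in Tdp1-knockout DT40 cells stably expressing hTDP1, seeded 400/well; qHTS titration format.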
RORg inh = blocks mouse ROR gamma transcriptional activity | Drosophila S2 Gal4-RORgamma UAS-luciferase reporter, 20 h | Potency, µM (titrated, usually from 53.6 µM), actives largely listed as inhibitors | hit rate 5.4% among 310,000 | AID 2551; also: nearly all actives have a fitted effect of over 60% in size
Target sequence (P51450 whole entry, looked up, the tested form may be a part): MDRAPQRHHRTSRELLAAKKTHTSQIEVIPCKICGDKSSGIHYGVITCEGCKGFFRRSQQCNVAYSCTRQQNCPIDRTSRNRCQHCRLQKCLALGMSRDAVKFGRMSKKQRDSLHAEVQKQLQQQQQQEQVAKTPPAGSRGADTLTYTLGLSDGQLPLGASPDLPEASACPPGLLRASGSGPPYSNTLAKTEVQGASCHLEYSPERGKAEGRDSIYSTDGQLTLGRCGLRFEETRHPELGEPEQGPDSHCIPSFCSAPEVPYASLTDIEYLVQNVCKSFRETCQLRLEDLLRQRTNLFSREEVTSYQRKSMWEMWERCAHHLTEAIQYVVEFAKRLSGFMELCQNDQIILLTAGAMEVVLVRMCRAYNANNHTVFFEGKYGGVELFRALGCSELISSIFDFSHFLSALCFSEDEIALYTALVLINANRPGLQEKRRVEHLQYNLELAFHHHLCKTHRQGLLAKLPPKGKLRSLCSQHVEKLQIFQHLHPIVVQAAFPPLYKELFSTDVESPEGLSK
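ROR gamma transcriptional activity was tracked as Gal4-UAS luciferase output in stably transfected Drosophila Schneider cells, with compound added 1 hr before 700 uM copper sulfate induction and a 20 hr ambient-temperature incubation.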
IL1B secr inh = blocks inflammasome-driven IL-1 beta release; THP-1 LPS/ATP IL-1B secretion, AlphaLISA, 16 h; active compounds read low; activity change, % at 57.5 µM; hit rate 4.7% among 360,000; AID 743279; in the data active = activity change below about -50%; inconclusive = mostly about -30% to -49%
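Secreted IL-1B measured by AlphaLISA bead assay after 16 h compound exposure of THP-1 cells; compounds (final up to 57.5 uM) added 1 h before LPS (250 ng/mL) and ATP (1.25 mM) stimulation; lower signal means less secretion.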
ELG1 repair inh = inhibitors of ELG1-dependent DNA repair in HEK293T cells; Potency, µM (top dose mostly 46.1 µM), hits mostly inhibitors; hit rate 2.3% among 330,000; HEK293T ELG1-luciferase reporter, luminescence, 16 h; DNA damage induced by 5-fluorouridine; also: nearly all actives have a fitted effect of over 55% in size
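In this reporter screen, reduction of luminescence relative to DMSO vehicle indicated activity. Compounds and 5-fluorouridine were added together to 2,000 cells per well, incubated for 16 hr at 37 °C, then developed with ONE-Glo.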
DT40 TDP1 no CPT = qHTS for Inhibitors of human tyrosyl-DNA phosphodiesterase 1 (TDP1): qHTS in cells in absence of CPT; DT40 Tdp1-/- hTDP1 cells, no CPT, ATP luminescence, 48 h; Potency, µM (doses to about 46.2 µM), most hits filed as inhibitors; hit rate 15% among 420,000; AID 686978, 2013; also: nearly all actives have a fitted effect of over 55% in size
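Stably hTDP1-transfected Tdp1-null chicken DT40 cells were treated with library compounds minus camptothecin and grown for at least 48 hr at 37 °C, after which cellular ATP was quantified by luminescence.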
VP16 counter = counter-screen for ROR gamma inhibitors: Gal4-VP16 reporter. Drosophila S2 Gal4-VP16 UAS-luciferase, luminescence, 20 h. Potency, µM (top dose mostly 53.6 µM), actives largely listed as inhibitors. hit rate 3.5% among 310,000;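 also: Gal4-VP16 expression switched on by copper sulfate through the metallothionein promoter; nearly all actives have a fitted effect of over 50% in size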
Numbers stand for hits; [ ] = dose if it differs, or a comment. Compounds with a hit are over-represented: about 21% of the library has one in this group of screens. Unless noted, calls follow the shape of the dose curve; as a rule, active = well fitted curve in the direction sought with a large enough effect; inconclusive = small, poorly fitted or top-dose-only effect, or another doubt; inactive = no such curve, though single readings can be large; an effect the other way counts as inactive or inconclusive.

What do the screens show for `Cc1cccc(-n2ncc3c(N4CC(C)CC(C)C4)ncnc32)c1` (stereo unspecified)?
TDP1 cell CPT: inconclusive; RORg inh: inactive; IL1B secr inh: inactive; ELG1 repair inh: inconclusive; DT40 TDP1 no CPT: inconclusive; VP16 counter: inconclusive

Results for COc1ccc(C(=O)/C=C/C(=O)N(CC(=O)NC2CCCCC2)Cc2ccc(F)cc2)c(O)c1 ?
TDP1 cell CPT: 5.17µM; RORg inh: inactive; IL1B secr inh: -98.2; ELG1 repair inh: inconclusive; DT40 TDP1 no CPT: 4.61µM; VP16 counter: 7.08µM

What do the screens show for `CC(=O)c1ccc(-n2c(SCC(=O)c3c[nH]c4ccccc34)nc3ccccc3c2=O)cc1`?
TDP1 cell CPT: 21µM; RORg inh: 1.4µM; IL1B secr inh: inconclusive; ELG1 repair inh: inconclusive; DT40 TDP1 no CPT: 12µM; VP16 counter: inactive

How did O=C(NC1CC1)c1ccc2nc([C@@H]3O[C@H](CO)[C@H](O)[C@H](O)[C@H]3O)[nH]c2c1 do in these assays?
TDP1 cell CPT: inactive; IL1B secr inh: inactive; DT40 TDP1 no CPT: inactive

How did Cc1nnc(N/N=C/c2cccc(OCc3ccc(Cl)c(Cl)c3)c2)n1N do in these assays?
TDP1 cell CPT: inconclusive; RORg inh: inconclusive; IL1B secr inh: -83.9; ELG1 repair inh: inconclusive; DT40 TDP1 no CPT: inconclusive; VP16 counter: inconclusive

How did Cc1ccc(-c2nc3c4ccccc4ccn3c2Cc2cccc(Cl)c2)cc1 do in these assays?
TDP1 cell CPT: inconclusive; IL1B secr inh: inactive; DT40 TDP1 no CPT: inconclusive

How did CCCNC(=O)Cn1nc(-c2ccc(F)cc2)c2cnc3ccc(F)cc3c21 do in these assays?
TDP1 cell CPT: inactive; DT40 TDP1 no CPT: inactive

How did CC1=CC2=C(OC1N(C)C)c1cccc3cccc(c13)C2=O (stereo unspecified) do in these assays?
TDP1 cell CPT: inactive; RORg inh: 8.9µM; IL1B secr inh: inactive; ELG1 repair inh: inactive; DT40 TDP1 no CPT: inconclusive; VP16 counter: inconclusive

How did Cc1cc2c(cc1C)-n1nnnc1C(N1CCN(c3ncccc3C#N)CC1)C(=O)N2 (stereo unspecified) do in these assays?
TDP1 cell CPT: inconclusive; IL1B secr inh: inactive; DT40 TDP1 no CPT: inconclusive

Results for C=CCn1c(=S)[nH]c2nc3c(cc2c1=O)CCCC3 ?
TDP1 cell CPT: inconclusive; RORg inh: 7.1µM; IL1B secr inh: inactive; ELG1 repair inh: inactive; DT40 TDP1 no CPT: inconclusive; VP16 counter: 7.1µM

Results for O=C(O)Cc1ccc(S(=O)(=O)N2CCCC2)s1 ?
TDP1 cell CPT: inactive; IL1B secr inh: inactive; ELG1 repair inh: inactive; DT40 TDP1 no CPT: inactive

How did O=C(CSC1=Nc2ccccc2N=C(c2ccc(F)cc2)C1)Nc1ccc(Cl)cc1 do in these assays?
TDP1 cell CPT: 21µM; DT40 TDP1 no CPT: 26µM

How did CC1(C(=O)NCC(F)(F)F)CCN1C(=O)C1(c2ccccc2)CC1 (stereo unspecified) do in these assays?
TDP1 cell CPT: inactive; IL1B secr inh: inactive; DT40 TDP1 no CPT: inactive

How did C=Cc1ccc(Cn2c(SCC(=O)N3CCN(c4ccc(F)cc4)CC3)nc3ccccc32)cc1 do in these assays?
TDP1 cell CPT: 23µM; DT40 TDP1 no CPT: inconclusive

How did O=[N+]([O-])c1cc(/C=N/N/C(=N/c2ccccn2)c2ccccn2)ccc1O do in these assays?
TDP1 cell CPT: 3.26µM; RORg inh: 1.41µM; IL1B secr inh: inactive; ELG1 repair inh: inconclusive; DT40 TDP1 no CPT: 4.61µM; VP16 counter: 4.47µM

What do the screens show for `O=C(/C=C/c1ccccc1)N/C(=C/c1ccccc1)C(=O)NCCCO`?
TDP1 cell CPT: inactive; RORg inh: inactive; IL1B secr inh: inactive; ELG1 repair inh: inactive; DT40 TDP1 no CPT: inactive; VP16 counter: inactive

Results for COc1cccc(CN(C)C(=O)[C@@H](NC(=O)c2ccc(C)cc2)C(C)C)c1 ?
TDP1 cell CPT: 20.6µM; RORg inh: inactive; IL1B secr inh: inactive; ELG1 repair inh: inactive; DT40 TDP1 no CPT: 20.6µM; VP16 counter: inactive

Results for Cn1cccc1C(=O)N1CCC[C@@]2(CCN(c3cccc(-c4ccccc4)c3)C2)C1 ?
TDP1 cell CPT: inconclusive; RORg inh: inactive; DT40 TDP1 no CPT: inconclusive; VP16 counter: inactive

Results for Cc1cccc2cc(CN(Cc3ccco3)C(=O)c3cccs3)c(=O)[nH]c12 ?
TDP1 cell CPT: inconclusive; RORg inh: inactive; IL1B secr inh: inactive; ELG1 repair inh: inconclusive; DT40 TDP1 no CPT: inconclusive; VP16 counter: inactive

Results for COc1ccc(C(=O)NC(c2ccccc2Cl)c2cc(Cl)c3cccnc3c2O)cc1 (stereo unspecified) ?
TDP1 cell CPT: 8.2µM; DT40 TDP1 no CPT: 13µM

How did COc1cc(C(=O)NC(=S)Nc2nccs2)cc(OC)c1OC do in these assays?
TDP1 cell CPT: inconclusive; RORg inh: 3.2µM; IL1B secr inh: inactive; ELG1 repair inh: inactive; DT40 TDP1 no CPT: 21µM; VP16 counter: inconclusive

How did CCC(C)NC(=O)C(=O)NCc1ccccn1 (stereo unspecified) do in these assays?
TDP1 cell CPT: inactive; RORg inh: inactive; IL1B secr inh: inactive; ELG1 repair inh: inactive; DT40 TDP1 no CPT: inactive; VP16 counter: inactive

Results for O=c1[nH]c2cc([N+](=O)[O-])ccc2c2ccccc12 ?
TDP1 cell CPT: inactive; IL1B secr inh: inactive; DT40 TDP1 no CPT: inactive

How did O=c1[nH]c(Nc2nc3ccccc3o2)nc2c1CCCC2 do in these assays?
TDP1 cell CPT: 2.9µM; RORg inh: 4µM; IL1B secr inh: -101; ELG1 repair inh: inconclusive; DT40 TDP1 no CPT: 4.1µM; VP16 counter: 10µM

What do the screens show for `CN(C(=O)CSc1nc2ccc(NC(=O)c3ccco3)cc2s1)c1ccccc1`?
TDP1 cell CPT: 18µM; DT40 TDP1 no CPT: 23µM

Results for CN(C(=O)Cc1c[nH]c2ccccc12)C(C(=O)Nc1ccc2c(c1)OCO2)c1ccccc1 (stereo unspecified) ?
TDP1 cell CPT: inactive; RORg inh: inactive; IL1B secr inh: -67; ELG1 repair inh: inactive; DT40 TDP1 no CPT: inconclusive; VP16 counter: inactive

How did O=[N+]([O-])c1c(NCCCO)cc(SCc2ccco2)c2nonc12 do in these assays?
TDP1 cell CPT: 15µM; RORg inh: inconclusive; IL1B secr inh: -97; ELG1 repair inh: inactive; DT40 TDP1 no CPT: 21µM; VP16 counter: inconclusive
